From PubChem BioAssay AID651703 (Broad Institute, 2012)
Among all 1,200 compounds or so, about 970 (81%) were called active. No rule for the calls is given here. The set was probably picked from earlier hits. A selection follows. Results with a measured potency or affinity are listed apart. Non-standard residues stand in square brackets, D forms with d. Residues, ends and D or L forms follow the SMILES beside them. *: point of attachment. Ac5c = NC1(C(=O)O)CCCC1; Cbz = O=C(OCc1ccccc1)*

These compounds were tested against Transforming acidic coiled-coil-containing protein 3 (Homo sapiens) (UniProt Q9Y6A5) (assay: ARNT/TACC3 interaction disruptors, potency, confirmation, biochemical, AlphaScreen, cherry-picked samples (AID 651703;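 also: TACC3 partner is the GST-tagged E629A mutant dimer; hits lower the signal meaning they disrupt ARNT binding to TACC3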)). Settings: AlphaScreen His-ARNT PAS-B / GST-TACC3 binding, luminescence; series mostly up to 68 µM; activity change, negative = inhibition: at the top concentration.

| Compound | activity change, negative = inhibition |
| --- | --- |
| CN(C)C(=O)c1cccc(-c2ccc3c(c2)[C@@H]2[C@@H](CCN2C(=O)c2cccnc2)[C@@H](CO)N3)c1 | -11.2% (inactive) |
| O=C(C[C@H]1C=C[C@H](NS(=O)(=O)c2ccc(F)cc2)[C@H](CO)O1)N1CCN(c2ccccc2)CC1 | -5.74% (inactive) |
| C[C@H](CO)N1C[C@H](C)[C@@H](CN(C)Cc2ccccn2)Oc2ncc(C#CC3(O)CCCC3)cc2C1=O | -21.8% (inactive) |
| COc1ccc(OC)c(-n2nnnc2SCC(=O)Nc2ccccc2OC)c1 | -24.6% (inactive) |
| CC(=O)N(C)C1=C(O)c2ccccc2C(=O)C1=O | 3.26% (inactive) |
| O=C(Nc1ccc2c(c1)OCO2)c1ccc2c(c1)OCO2 | -25.8% (inactive) |
| CN(C)CCNC(=O)c1cc(-c2ccccc2)on1 | -1.32% (inactive) |
| COc1ccc(OC)c2nc3c(C(=O)NCCN(C)C)cccc3nc12 | -2.27% (inactive) |
| CCn1cc(/C=C2/SC(=S)NC2=O)c(C)n1 | -2.57% (inactive) |
| Nc1ccc2nn(-c3ccc(F)cc3)nc2c1 | -35.2% (inactive) |
| Cc1ccc(CNC(=O)c2cc(-c3ccccc3)on2)cc1 | 4.88% (inactive) |
| COc1ccc(C2=C(C)CC(C)(C)NC2=O)cc1OC | -25.1% (inactive) |
| O=c1ccc(-c2ccc(S(=O)(=O)Nc3ccc(F)cc3)s2)n[nH]1 | -18.8% (inactive) |
| Cn1c(NC(=O)c2cc(-c3ccccc3)on2)nc2ccccc21 | -9.11% (inactive) |
| O=C(Nc1ncc2ccccc2n1)c1cc(-c2ccccc2)on1 | -0.281% (inactive) |
| O=C(NCc1ccccc1)c1cc(-c2ccccc2)on1 | 2.2% (inactive) |
| CCCCNC(=O)c1cc(-c2ccccc2)on1 | 1.77% (inactive) |
| O=C(NCCN1CCCCC1)c1cc(-c2ccccc2)on1 | 4.24% (inactive) |
| O=c1c(C=NCCCn2ccnc2)c(-c2ccccc2)[nH]n1-c1nc2ccccc2s1 | -25.4% (inactive) |
| Cc1[nH][nH]c(=O)c1C(c1ccc(Br)cc1)c1c(C)[nH][nH]c1=O | -17.9% (inactive) |
| Cc1[nH][nH]c(=O)c1C(c1ccc(O)c(Br)c1)c1c(C)[nH][nH]c1=O | -7.14% (inactive) |

| Compound | activity change, negative = inhibition |
| --- | --- |
| Cc1[nH][nH]c(=O)c1C(c1ccc(Cl)cc1)c1c(C)[nH][nH]c1=O | 5.36% (inactive) |
| O=C(C[C@@H]1CC[C@H](NC(=O)Nc2cc(F)ccc2F)[C@@H](CO)O1)Nc1ccc(-c2ccccc2)cc1 | -2.09% (inactive) |
| COc1cc(C2C(C#N)=C(N)Oc3n[nH]c(C)c32)ccc1OC(=O)c1ccccc1 (stereo unspecified) | -16.4% (inactive) |
| COC(=O)C1(NC(=O)CNC(=O)OCc2ccccc2)CCCC1 (Cbz-Gly-[Ac5c]-OMe) | -7.97% (inactive) |
| CCN(CC)CCCNc1nc2ccccc2c2[nH]c3ccc(OC)cc3c12 | -7.38% (inactive) |
| Cn1c(N)c(C(=O)c2cc(-c3ccccn3)nc3ccccc23)c(=O)[nH]c1=O | -17.4% (inactive) |
| Cc1c(NC(=O)c2cccnc2C(=O)O)cccc1C(=O)O | -3.04% (inactive) |
| N#Cc1ccc(CC(=O)c2ccccc2)[nH]c1=O | -8.48% (inactive) |
| C[C@@H]1CN([C@H](C)CO)S(=O)(=O)c2ccc(C#Cc3ccccn3)cc2O[C@@H]1CN(C)C(=O)C1CC1 | -9.78% (inactive) |
| C[C@H](CO)N1C[C@H](C)[C@H](CN(C)Cc2cccnc2)Oc2cc(C#CCN(C)C)ccc2S1(=O)=O | -10.9% (inactive) |
| O=C(C[C@@H]1CC[C@@H](NC(=O)c2ccccc2)[C@H](CO)O1)Nc1ccc(-c2ccccc2)cc1 | -7.97% (inactive) |
| O=C(N[C@H]1CC[C@@H](CCn2cc(-c3ccccc3)nn2)O[C@@H]1CO)c1cnccn1 | -5.38% (inactive) |
| O=C(C[C@H]1CC[C@@H](NC(=O)c2ccccc2)[C@H](CO)O1)Nc1ccc(-c2ccccc2)cc1 | -7.06% (inactive) |
| CN1CCC(n2[nH]c(-c3ccccc3)c(Cc3ccccc3)c2=O)CC1 | -10.5% (inactive) |
| CC(C)NC(=O)Nc1ccc2c(c1)CC(=O)N([C@H](C)CO)C[C@H](C)[C@H](CN(C)S(=O)(=O)c1cccs1)O2 | -14.9% (inactive) |
| C[C@@H]1CN([C@@H](C)CO)C(=O)c2cc(NC(=O)CCN3CCOCC3)ccc2O[C@@H]1CN(C)Cc1ccncc1 | -3.85% (inactive) |
| C[C@H]1CN([C@@H](C)CO)C(=O)c2cc(C#Cc3ccccn3)cnc2O[C@@H]1CN(C)Cc1ccccc1 | -12.5% (inactive) |
| CC(C)NC(=O)N(C)C[C@H]1Oc2ccc(N(C)C)cc2CC(=O)N([C@@H](C)CO)C[C@@H]1C | 0.668% (inactive) |
| COc1ccc(-c2cnc3c(c2)C(=O)N([C@H](C)CO)C[C@@H](C)[C@H](CN(C)Cc2cccnc2)O3)cc1 | -5.95% (inactive) |
| COc1ccc(CN(C)C[C@@H]2Oc3ccc(NC(=O)Cn4cnnn4)cc3C(=O)N([C@@H](C)CO)C[C@H]2C)cc1 | -9.62% (inactive) |
| C[C@H](CO)N1C[C@H](C)[C@H](CN(C)C(=O)NC2CCCCC2)Oc2ccc(NS(=O)(=O)c3cccs3)cc2CC1=O | -6.44% (inactive) |

| Compound | activity change, negative = inhibition |
| --- | --- |
| Cc1cc(C)n2nc(-c3cccc(Br)c3)cc2n1 | 0.525% (inactive) |
| N/C(=N\NS(=O)(=O)c1ccccc1Cl)c1ccccn1 | -23% (inactive) |
| S=c1[nH]nc(-c2cc3c(s2)-c2ccccc2CC3)o1 | -31.4% (inactive) |
| COc1cc2c(cc1OC)-c1cc(Nc3cccc(C)c3)nc(=O)n1CC2 | 5.52% (inactive) |
| O=C(COC(=O)c1ccc([N+](=O)[O-])o1)NCc1ccccc1 | -21.1% (inactive) |
| NS(=O)(=O)c1ccc(CCNC(=O)COC(=O)c2ccc([N+](=O)[O-])o2)cc1 | -30.5% (inactive) |
| O=C(NCCc1ccccc1)c1ccc(=O)[nH]c1 | -5.64% (inactive) |
| NC(=O)CC(NC(=O)c1ccccc1)c1ccc(NCc2ccccn2)c([N+](=O)[O-])c1 (stereo unspecified) | -13.6% (inactive) |
| COc1cc(/C=N/NC(=O)CSc2n[nH]c(=O)[nH]c2=O)cc(OC)c1O | -11% (inactive) |
| O=C(c1cc(-c2ccccc2)on1)N1CCC(N2CCOCC2)CC1 | -4.7% (inactive) |
| O=C(c1cc(-c2ccccc2)on1)N1CCC(CO)CC1 | -1.3% (inactive) |
| Cc1[nH]c(=O)[nH]c(=O)c1/C=N/NC(=O)[C@H](C)NC(=O)OC(C)(C)C | -1.1% (inactive) |
| COc1ccc(-c2nnc(SCC(=O)NC3CC3)o2)cc1 | -3.22% (inactive) |
| COC(=O)C[C@@H]1CC[C@@H](NS(=O)(=O)c2ccc(OC)cc2)[C@H](CO)O1 | -0.059% (inactive) |
| Cc1[nH]cnc1CN1CCc2c(c3ccccc3n2C)C1=O | -21.6% (inactive) |
| COc1ccc(C(=O)Nc2nc3ccccc3[nH]2)cc1S(=O)(=O)N1CCOCC1 | -27.7% (inactive) |
| O=C(NCCN1CCOCC1)c1cc(-c2ccccc2)on1 | -3.9% (inactive) |
| CCOc1cc2nc(-c3ccc(OC)c(OC)c3)nc(NCCCN3CCOCC3)c2cc1OC | -5.91% [at 35 µM] (inactive) |
| O=C(NCCCN1CCOCC1)c1cc(-c2ccccc2)on1 | 6.12% (inactive) |
